Results filed as inconclusive are left out. The source made the active and inactive calls. Unless noted, calls come from the whole dose curve; as a rule, active = well fitted curve in the direction sought with a large enough effect; inconclusive = small, poorly fitted or top-dose-only effect, or another doubt; inactive = no such curve, though single readings can be large; an effect the other way counts as inactive or inconclusive.
How the values were obtained:
[1] = Validation of Assay for Modulators of Lamin A Splicing (AID 1459; active = well fitted curve in the direction sought with a large enough effect in the signal ratio; the % refers to the signal ratio;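 note: cells exposed to compound for two days before reading; 0% is about no effect; ratio rise marks activators and ratio drop marks inhibitors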)
Procedure, shortened: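 Splicing correction is reported by an EGFP-containing lamin A minigene in stably transfected S3 HeLa cells, while DsRed2 controls for viability and nonspecific signal. Cells are exposed to compounds for 48 hrs before the GFP over RFP ratio is taken.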

[2] = target: DNA repair nuclease/redox regulator APEX1 (Homo sapiens) (UniProt P27695); test: qHTS Validation Assay for Inhibitors of the Human Apurinic/apyrimidinic Endonuclease 1 (APE1) (AID 1705;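 note: TAMRA fluorescence gain over two minutes as APE1 cuts a quenched THF abasic duplex; % is set by controls: 0 for no effect and ±100 for the full control effect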)
Procedure, shortened: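 Endonuclease activity of human APE1 is followed as dequenching when the enzyme incises a tetrahydrofuran abasic site in a short duplex labelled 5'-TAMRA/3'-BHQ-2 (50 nM final), after 15 min enzyme–compound preincubation at room temperature.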

[3] = target: Endonuclease 4 (Escherichia coli (strain K12)) (UniProt P0A6C1); test: Counterscreen for APE1 Inhibitors: qHTS Validation Assay for Inhibitors of Endonuclease IV (AID 1708); note: % is set by controls: 0 for no effect and ±100 for the full control effect
Procedure, shortened: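 Enzyme (2 nM) + compound, 15 min RT; add 50 nM TAMRA/BHQ-2 THF-site dsDNA; kinetic read ex525/em598, 3 reads/60 s; activity = read 3 − read 1. Buffer Tris pH 7.5, 50 mM NaCl, 2 mM MgCl2, DTT, Tween-20.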

[4] = target: ATP-dependent DNA helicase Q1 (Homo sapiens) (UniProt P46063); test: qHTS Validation Assay for Inhibitors of RecQ-Like Dna Helicase 1 (RECQ1) (AID 2353);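 note: plate controls were DMSO vehicle for no effect and enzyme-free control for full effect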
Procedure, shortened: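 RECQ1T1 50 nM; forked duplex (20 bp + 30-nt ss tails) 200 nM, ATP 2 mM final; pH 8.0, 2 mM MgCl2, 2.5 ug/ml poly(dI-dC); 15 min compound preincubation; discontinuous kinetic read over 2 h at RT.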

[5] = Cytometric Cell-Based qHTS for Inhibitors of the mTORC1 Signaling Pathway in MEF (Tsc2-/-, p53-/-) Cells (AID 2660);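 note: Tsc2 and p53 null MEFs carrying empty vector with compound for 24 h; percent of cells above a phospho-rpS6 to PI ratio cutoff in each well; plate controls were DMSO for no effect and rapamycin for full effect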
Procedure, shortened: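 Percent of cells positive for normalized phospho-S6 staining is reported, with the cutoff set from rapamycin (7.5 nM) versus DMSO wells. Tsc2-/-, p53-/- MEFs received compound for 24 hrs.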

[6] = High Content Imaging Cell-Based qHTS for Inhibitors of the mTORC1 Signaling Pathway in MEF (Tsc2-/-, p53-/-) Cells (AID 2666); details: at 38.3 µM (top of the series);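 note: percent of cells scored positive for phospho-rpS6 Ser235/236 immunostaining by imaging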
Procedure, shortened: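 Inhibition of rpS6 phosphorylation is measured by immunofluorescence imaging in empty-vector Tsc2-/-, p53-/- mouse embryonic fibroblasts after 24 hrs compound exposure at 37 degree Celsius. Results are reported as % positive cells per well.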

[7] = High Content Imaging Cell-Based qHTS for Inhibitors of the mTORC1 Signaling Pathway in MEF Cells (AID 2667);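 note: Tsc2-/- p53-/- MEFs stably re-expressing wild-type Tsc2 exposed 24 h; plate controls were DMSO wells for no effect and rapamycin control wells for full effect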
Procedure, shortened: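 Fixed-cell imaging of phospho-S6 (Ser235/236, Alexa-488) after 24 hrs of compound treatment at 37 degree Celsius. Signal was normalized to Hoechst, and thresholds from the highest and lowest wells split cells into % active versus % non-active.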

[8] = target: Ubiquitin carboxyl-terminal hydrolase 2 (Homo sapiens) (UniProt O75604); test: qHTS Validation Assay for Inhibitors of Ubiquitin-specific Protease USP2a Using CHOP2 as the Reporter (AID 463106);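 note: plate controls were DMSO for no effect and full inhibition by NEM for full effect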
Procedure, shortened: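 Inhibition is expressed relative to NEM as the full-inhibition control, with concentration-response curves classed by fit quality, magnitude and activity. Enzyme (USP2 core, 10nM) meets 25nM Ub-CHOP2 after compound preincubation; readings are taken at 60min.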

[9] = target: Tumor susceptibility gene 101 protein (Homo sapiens) (UniProt Q99816); test: qHTS Validation Assay for Iinhibitors of HIV-1 Budding by Blocking the Interaction of PTAP/TSG101 (AID 485342; calls by dose curve; note: 0% is about no effect)
Procedure, shortened: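 Fluorescence anisotropy measured PTAP-Tsg101 interaction. Final concentrations were 10 uM protein domain and 50 nM labeled peptide, equilibrated 20 min at room temperature.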

[10] = target: Beta-2 adrenergic receptor (Homo sapiens) (UniProt P07550); test: qHTS validation assay of beta-arrestin-biased ligands of beta2-adrenergic receptor (AID 485366); note: 0% is about no effect
Procedure, shortened: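 Screening used a titration range of up to 46 microM in a beta-arrestin recruitment Tango luciferase assay. Cells in 1% FBS medium were treated 18 hr at 37 degrees C, and luminescence was normalized to %Activity.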

[11] = target: Thioredoxin reductase 1, cytoplasmic (Rattus norvegicus) (UniProt O89049); test: qHTS Assay for Substrates of Mammalian Selenoprotein Thioredoxin Reductase 1 (TrxR1) (AID 488772);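 note: 0% is about no effect; a drop in NADPH fluorescence below the no-compound background marks a TrxR1 substrate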
Procedure, shortened: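 In this dual-purpose format, potential substrates are identified from the first fluorescence read after selenite addition, not from the 8-minute delta. Rat enzyme is preincubated with NADPH and then with compound at ~22 deg C.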

[12] = target: Flap endonuclease 1 (Homo sapiens) (UniProt P39748); test: qHTS Validation Assay for the Inhibitors of Human Flap endonuclease 1 (FEN1) (AID 488816); note: % is set by controls: 0 for no effect and ±100 for the full control effect
Procedure, shortened: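 Steps: add FEN1 (10 nM reagent) or buffer only; pin compounds; hold 15 min at room temperature; start with substrate, 50 nM final; read at 0 and 15 min; correct, normalize and fit a four-parameter Hill curve.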

[13] = target: M-phase phosphoprotein 8 (Homo sapiens) (UniProt Q99549); test: qHTS Validation Assay for Inhibitors for MPP8 Chromodomain Interactions with Methylated Histone Tails (AID 488949);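 note: AlphaScreen signal from MPP8 chromodomain bound to biotinylated H3K9me3 peptide; top concentration of the series differs between compounds; % is set by controls: 0 for no effect and ±100 for the full control effect; nearly all actives have a fitted effect of over 55% in size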
Procedure, shortened: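 Disruption of the preformed MPP8–trimethyl-H3K9 peptide complex (both 50 nM, 30 min, RT) is measured after 30 min compound exposure, using AlphaScreen proximity beads; aurintricarboxylic acid titration serves as plate control.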

[14] = target: Chromobox protein homolog 1 (Homo sapiens) (UniProt P83916); test: qHTS Validation Assay for Inhibitors of HP1-beta Chromodomain Interactions with Methylated Histone Tails (AID 488953);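 note: loss of AlphaScreen luminescence from HP1-beta binding biotinylated H3K9me3 peptide; % is set by controls: 0 for no effect and ±100 for the full control effect; nearly all actives have a fitted effect of over 50% in size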
Procedure, shortened: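 Disruption of preformed HP1-beta:H3K9me3 peptide complexes (both 50 nM, PBS pH 7.4 with 0.01% Tween-20) is measured by AlphaScreen after 30 min compound exposure at room temperature, using streptavidin donor and nickel chelate acceptor beads at 10 ug/mL final.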

[15] = target: Methanococcus maripaludis chaperonin (MmCpn) (UniProt Q6LX38); test: High-Throughput Screening for Modulators of Cytosolic Chaperonin Activity: MmCpn Primary Screen (AID 488978);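 note: 50 nM MmCpn enzyme hydrolysing 30 µM ATP at 37 °C; 0% is about no effect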
Procedure, shortened: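 Measures ATPase turnover of the M. maripaludis chaperonin (50 nM final) against 30 uM ATP over 10 min at 37C, with compound added 5 min beforehand at room temperature. ADP is quantified by HTRF immunodetection.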

[16] = target: Transient receptor potential cation channel subfamily V member 1 (Homo sapiens) (UniProt Q8NER1); test: HTS Assay for Compounds that Act as Enhancers of the Vanilloid Receptor 1 (AID 488979); note: 0% is about no effect
Procedure, shortened: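 TRPV1-expressing cells loaded with Fluo-8 calcium dye; compounds added and calcium influx read kinetically for 3 min (agonist phase), then capsaicin at EC20 added and read 2 min more for enhancement. Fluorescence ex 480/em 520 nm.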

[17] = target: Thyrotropin receptor (Homo sapiens) (UniProt P16473); test: qHTS Assay for Antagonists of the Thyroid Stimulating Hormone Receptor (AID 488980); note: 0% is about no effect
Procedure, shortened: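 Cells expressing human TSHR (HEK293) are dispensed in HBSS/HEPES containing 70 uM RO 20-1724, compound is added, then TSH at EC80 (4 nM final). Antibody in lysis buffer follows, 30 minutes at room temperature before HTRF detection.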

[18] = Validation screen for small molecules that induce genotoxicity in human embryonic kidney (HEK293T) cells expressing luciferase-tagged ELG1 (AID 493106); note: 0% is about no effect
Procedure, shortened: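 Cells were dispensed at 2,000 per well, then 23 nL compound or DMSO was pinned in. After 16 hr at 37 °C and 5% CO2, ONE-Glo reagent was added. Luciferase activity was measured following 30 min at room temperature.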

[19] = target: ATPase family AAA domain-containing protein 5 (Homo sapiens) (UniProt Q96QE3); test: Validation screen for small molecules that inhibit ELG1-dependent DNA repair in human embryonic kidney (HEK293T) cells expressing luciferase-tagged ELG1 (AID 493107);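 note: cells co-treated with the DNA-damaging agent 5-fluorouridine alongside compound; % is set by controls: 0 for no effect and ±100 for the full control effect; inhibitors lower the ELG1-luciferase luminescence signal; nearly all actives have a fitted effect of over 70% in size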
Procedure, shortened: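 Cells are dispensed in 1536-well format, then 5-fluorouridine and compound are pinned in. After a 16 hr incubation at 37 °C and 5% CO2, ONE-Glo is added and luciferase measured on a CCD imager.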

[20] = target: Thyrotropin-releasing hormone receptor (Homo sapiens) (UniProt P34981); test: qHTS for Small Molecule Agonists and Allosteric Enhancers of Human TRH Receptor: Validation Screen for Agonists (AID 493127;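 active = calcium activation more than 3 SD above the typical response in the agonist read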;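 note: intracellular calcium rise by fluo-8 fluorescence before TRH EC20 addition; 0% is about no effect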); details: TRH receptor agonist cell assay; at 2 µM; stronger effect = higher value
Procedure, shortened: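 Compounds are added by online pintool to dye-loaded TRHR cells while fluorescence is recorded every second. A rise in calcium signal during the agonist read marks activation; a later 10 nM TRH addition (EC20) serves the separate enhancer mode.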

[21] = Nrf2 qHTS screen for inhibitors: Validation (AID 493153; active = well fitted inhibition curve with a large enough effect in the main read-out, with a control signal flat, not every such curve was filed as active); details: viability change: measured here: cytotoxicity max response
Procedure, shortened: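 A549 ARE_Fluc, 5% FBS OPTI-MEM; cpd titration, 18-24 h, 37°C/5% CO2. Read 1: CellTiter-Fluor (Ex 405/Em 525), cytotox. Read 2: luciferase lum, Nrf2 activity.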

[22] = qHTS for Inhibitors of Cell Surface uPA Generation: Validation Assay (AID 493164);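 note: RAW 264.7 macrophage cells exposed to compound for 18 h; 0% is about no effect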
Procedure, shortened: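 ATP-Lite luminescence read-out: ATP remains high when uPA activity-dependent LF translocation into the cytoplasm is blocked. RAW 264.7 cells, 18 h compound exposure at 37 C; 7-point titration, 2.45 nM to 38.3 uM final.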

[23] = Validation screen for small molecules that induce DNA re-replication in SW480 colon adenocarcinoma cells (AID 504364); note: 0% is about no effect
Procedure, shortened: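 Image-based qHTS: compounds were incubated with SW480 cells for 48 hr, nuclei stained with Hoechst, and per-nucleus fluorescence intensity scanned to flag cells with excess DNA content.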

[24] = target: Peptidyl-prolyl cis-trans isomerase NIMA-interacting 1 (Homo sapiens) (UniProt Q13526); test: qHTS Validation Assay to Find Inhibitors of Pin1 (AID 504536; active = well fitted inhibition curve with a large enough effect in the polarisation, with a control signal flat, not every such curve was filed as active; the % refers to the polarisation;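 note: 0% = full Pin1 enzyme wells and -100% = no-enzyme wells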)
Procedure, shortened: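 Fluorescence polarization competition: compounds (titration) displace HiFluor-488-labeled Pin1-1b peptide from Pin1 (0.3 uM final) in pH 7.5 HEPES buffer with DTT, 10 min at room temperature; %Activity normalized to no-enzyme wells, curves fitted.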

[25] = target: Phosphoglycerate kinase, glycosomal (Trypanosoma brucei brucei) (UniProt P07378); test: qHTS Validation Assay to Find Inhibitors of Phosphoglycerate Kinase (AID 504547);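 note: control wells lack PGK and mark full inhibition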
Procedure, shortened: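 In TEA buffer (100mM, pH 7.6) containing 5mM MgCl2 and 0.01% Tween-20, the GAPDH-coupled PGK reaction proceeded for 60 minutes at room temperature before a single luminescence reading using Kinase-Glo Plus.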

[26] = target: phosphoglycerate mutase (Leishmania major) (UniProt Q4Q090); test: qHTS Validation Assay to Find Inhibitors of Phosphoglycerate Mutase (AID 504548);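 note: end-point luminescence from Kinase-GloPlus after the PGAM reaction; % is set by controls: 0 for no effect and ±100 for the full control effect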
Procedure, shortened: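 Inhibition of L. major PGAM was assessed by Kinase-GloPlus luminescence following a 45-minute room-temperature reaction with enzyme at 1.25nM final.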

[27] = target: Ubiquitin carboxyl-terminal hydrolase 1 (Homo sapiens) (UniProt O94782); test: Inhibitors of USP1/UAF1: Pilot qHTS (AID 504865);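 note: rhodamine fluorescence freed from ubiquitin-rhodamine substrate followed over time; top concentration of the series differs between compounds; % is set by controls: 0 for no effect and ±100 for the full control effect; nearly all actives have a fitted effect of over 35% in size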
Procedure, shortened: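 Kinetic fluorescence assay: 1nM USP1/UAF1, 15 min compound preincubation, then 150nM Ub-Rho; 480/540 nm.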

[28] = target: Voltage-gated inwardly rectifying potassium channel KCNH2 (Homo sapiens) (UniProt Q12809); test: qHTS Assay for Small Molecule Inhibitors of the Human hERG Channel Activity (AID 588834);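 note: potency is the fitted concentration of half-maximal effect; lower thallium flux fluorescence means stronger hERG block; nearly all actives have a fitted effect of over 50% in size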
Procedure, shortened: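 Cells were infected with hERG-BacMam virus for 4 hrs at room temperature, grown overnight, then seeded at 2000/well. After dye loading and roughly 10 min compound treatment, thallium influx was triggered and fluorescence recorded.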

Thioredoxin reductase 1, cytoplasmic (Rattus norvegicus), sequence (O89049 whole entry, looked up): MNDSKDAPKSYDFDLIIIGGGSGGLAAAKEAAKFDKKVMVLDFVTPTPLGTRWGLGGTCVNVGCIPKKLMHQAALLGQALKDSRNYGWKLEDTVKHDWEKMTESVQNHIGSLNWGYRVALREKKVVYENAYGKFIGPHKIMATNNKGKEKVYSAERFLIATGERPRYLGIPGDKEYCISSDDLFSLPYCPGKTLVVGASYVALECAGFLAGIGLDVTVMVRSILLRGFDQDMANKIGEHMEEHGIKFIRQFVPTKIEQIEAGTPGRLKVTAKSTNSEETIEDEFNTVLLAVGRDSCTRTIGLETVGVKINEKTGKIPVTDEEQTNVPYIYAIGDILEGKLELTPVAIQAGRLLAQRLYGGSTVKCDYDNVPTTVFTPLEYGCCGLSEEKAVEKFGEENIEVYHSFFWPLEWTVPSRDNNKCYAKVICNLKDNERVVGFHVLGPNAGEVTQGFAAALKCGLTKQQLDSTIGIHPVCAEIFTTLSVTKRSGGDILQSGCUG
Transient receptor potential cation channel subfamily V member 1 (Homo sapiens), sequence (Q8NER1 whole entry, looked up): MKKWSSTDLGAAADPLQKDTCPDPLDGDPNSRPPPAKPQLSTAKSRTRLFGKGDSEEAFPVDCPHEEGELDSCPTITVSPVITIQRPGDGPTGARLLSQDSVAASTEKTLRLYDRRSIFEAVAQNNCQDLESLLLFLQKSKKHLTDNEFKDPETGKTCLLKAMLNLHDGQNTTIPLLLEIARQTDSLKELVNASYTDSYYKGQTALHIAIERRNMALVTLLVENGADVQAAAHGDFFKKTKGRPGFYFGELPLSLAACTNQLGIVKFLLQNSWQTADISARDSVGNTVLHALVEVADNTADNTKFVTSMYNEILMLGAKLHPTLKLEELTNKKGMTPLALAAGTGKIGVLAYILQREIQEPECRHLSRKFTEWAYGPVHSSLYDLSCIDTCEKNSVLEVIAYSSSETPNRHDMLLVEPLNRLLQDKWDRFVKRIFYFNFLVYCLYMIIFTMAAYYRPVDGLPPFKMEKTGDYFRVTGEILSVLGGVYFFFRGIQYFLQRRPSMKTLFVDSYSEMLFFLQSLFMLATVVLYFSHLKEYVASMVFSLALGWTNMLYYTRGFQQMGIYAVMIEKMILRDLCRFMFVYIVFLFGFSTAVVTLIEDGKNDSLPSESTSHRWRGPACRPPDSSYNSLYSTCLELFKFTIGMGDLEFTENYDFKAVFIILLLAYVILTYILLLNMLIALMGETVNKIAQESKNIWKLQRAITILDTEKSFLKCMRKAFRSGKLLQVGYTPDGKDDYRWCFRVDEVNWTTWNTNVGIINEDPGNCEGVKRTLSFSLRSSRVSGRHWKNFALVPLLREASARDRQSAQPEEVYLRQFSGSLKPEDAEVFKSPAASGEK
Ubiquitin carboxyl-terminal hydrolase 1 (Homo sapiens), sequence (O94782 whole entry, looked up): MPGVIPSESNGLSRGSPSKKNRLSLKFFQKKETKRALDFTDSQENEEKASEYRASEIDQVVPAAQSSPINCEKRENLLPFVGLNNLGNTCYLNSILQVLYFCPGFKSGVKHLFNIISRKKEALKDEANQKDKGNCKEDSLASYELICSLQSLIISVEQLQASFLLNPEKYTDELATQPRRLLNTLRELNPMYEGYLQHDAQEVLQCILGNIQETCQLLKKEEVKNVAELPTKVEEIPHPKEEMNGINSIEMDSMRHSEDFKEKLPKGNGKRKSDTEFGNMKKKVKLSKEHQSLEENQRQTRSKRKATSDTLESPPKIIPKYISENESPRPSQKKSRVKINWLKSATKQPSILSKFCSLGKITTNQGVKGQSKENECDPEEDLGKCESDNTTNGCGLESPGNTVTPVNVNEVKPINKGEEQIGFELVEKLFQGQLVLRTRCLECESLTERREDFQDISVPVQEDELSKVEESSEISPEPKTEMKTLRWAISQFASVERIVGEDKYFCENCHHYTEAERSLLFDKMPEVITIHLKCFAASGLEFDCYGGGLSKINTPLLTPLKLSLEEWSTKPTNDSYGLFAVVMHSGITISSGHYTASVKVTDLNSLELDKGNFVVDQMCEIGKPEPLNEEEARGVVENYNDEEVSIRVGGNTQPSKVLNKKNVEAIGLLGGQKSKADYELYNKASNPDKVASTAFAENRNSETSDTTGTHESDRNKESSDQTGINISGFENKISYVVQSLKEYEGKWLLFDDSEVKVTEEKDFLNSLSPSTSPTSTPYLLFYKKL
Voltage-gated inwardly rectifying potassium channel KCNH2 (Homo sapiens), sequence (Q12809 whole entry, looked up): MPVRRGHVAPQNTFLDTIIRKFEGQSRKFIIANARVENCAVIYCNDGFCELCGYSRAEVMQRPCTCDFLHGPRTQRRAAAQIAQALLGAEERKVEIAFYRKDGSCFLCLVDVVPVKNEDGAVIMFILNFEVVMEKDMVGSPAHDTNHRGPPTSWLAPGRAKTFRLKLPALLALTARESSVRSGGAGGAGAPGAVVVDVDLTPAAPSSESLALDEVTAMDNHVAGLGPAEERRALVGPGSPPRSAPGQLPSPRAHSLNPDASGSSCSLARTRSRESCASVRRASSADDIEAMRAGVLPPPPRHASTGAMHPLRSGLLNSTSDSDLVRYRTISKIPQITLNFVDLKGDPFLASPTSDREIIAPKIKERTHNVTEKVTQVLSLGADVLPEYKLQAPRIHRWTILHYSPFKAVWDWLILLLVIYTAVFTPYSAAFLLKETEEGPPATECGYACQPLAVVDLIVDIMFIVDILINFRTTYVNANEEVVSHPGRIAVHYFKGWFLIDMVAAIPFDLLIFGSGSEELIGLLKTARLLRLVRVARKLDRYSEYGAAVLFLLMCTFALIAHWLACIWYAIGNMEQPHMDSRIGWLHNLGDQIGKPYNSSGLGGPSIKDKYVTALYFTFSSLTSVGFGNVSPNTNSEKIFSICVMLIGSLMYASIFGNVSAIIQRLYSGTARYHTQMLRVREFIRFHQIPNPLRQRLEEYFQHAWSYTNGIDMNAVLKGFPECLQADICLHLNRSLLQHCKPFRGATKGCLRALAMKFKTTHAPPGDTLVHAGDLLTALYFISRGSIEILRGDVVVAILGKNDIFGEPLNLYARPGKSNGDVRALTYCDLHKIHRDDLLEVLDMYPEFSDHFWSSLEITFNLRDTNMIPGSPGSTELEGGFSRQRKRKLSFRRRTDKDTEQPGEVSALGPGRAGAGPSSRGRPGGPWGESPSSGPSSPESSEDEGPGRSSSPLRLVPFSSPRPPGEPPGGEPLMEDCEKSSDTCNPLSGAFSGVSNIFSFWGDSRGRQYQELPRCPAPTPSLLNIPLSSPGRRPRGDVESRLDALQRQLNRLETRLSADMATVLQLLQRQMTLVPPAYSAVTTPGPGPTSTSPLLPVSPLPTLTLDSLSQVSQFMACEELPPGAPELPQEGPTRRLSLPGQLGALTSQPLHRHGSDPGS
Beta-2 adrenergic receptor (Homo sapiens), sequence (P07550 whole entry, looked up): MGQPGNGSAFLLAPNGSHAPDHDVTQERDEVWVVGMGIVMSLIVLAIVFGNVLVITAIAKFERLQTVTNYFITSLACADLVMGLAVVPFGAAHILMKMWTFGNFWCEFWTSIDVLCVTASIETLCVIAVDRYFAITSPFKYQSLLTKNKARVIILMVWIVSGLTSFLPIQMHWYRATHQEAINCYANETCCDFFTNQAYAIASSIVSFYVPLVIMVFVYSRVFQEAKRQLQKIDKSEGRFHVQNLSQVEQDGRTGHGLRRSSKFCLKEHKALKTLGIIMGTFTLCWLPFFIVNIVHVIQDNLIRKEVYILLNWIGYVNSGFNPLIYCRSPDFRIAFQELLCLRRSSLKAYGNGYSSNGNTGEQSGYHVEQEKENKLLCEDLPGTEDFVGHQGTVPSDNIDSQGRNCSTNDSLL
Flap endonuclease 1 (Homo sapiens), sequence (P39748 whole entry, looked up): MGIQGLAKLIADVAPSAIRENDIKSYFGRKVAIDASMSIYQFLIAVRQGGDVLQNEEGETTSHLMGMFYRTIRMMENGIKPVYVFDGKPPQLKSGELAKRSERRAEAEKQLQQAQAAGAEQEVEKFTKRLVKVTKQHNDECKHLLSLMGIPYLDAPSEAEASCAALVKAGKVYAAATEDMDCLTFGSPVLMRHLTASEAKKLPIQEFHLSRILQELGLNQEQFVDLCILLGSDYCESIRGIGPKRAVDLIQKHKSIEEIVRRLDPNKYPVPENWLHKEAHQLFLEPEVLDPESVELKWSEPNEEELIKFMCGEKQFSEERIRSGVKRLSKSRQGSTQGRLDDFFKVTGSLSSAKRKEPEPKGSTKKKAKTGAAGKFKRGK
ATP-dependent DNA helicase Q1 (Homo sapiens), sequence (P46063 whole entry, looked up): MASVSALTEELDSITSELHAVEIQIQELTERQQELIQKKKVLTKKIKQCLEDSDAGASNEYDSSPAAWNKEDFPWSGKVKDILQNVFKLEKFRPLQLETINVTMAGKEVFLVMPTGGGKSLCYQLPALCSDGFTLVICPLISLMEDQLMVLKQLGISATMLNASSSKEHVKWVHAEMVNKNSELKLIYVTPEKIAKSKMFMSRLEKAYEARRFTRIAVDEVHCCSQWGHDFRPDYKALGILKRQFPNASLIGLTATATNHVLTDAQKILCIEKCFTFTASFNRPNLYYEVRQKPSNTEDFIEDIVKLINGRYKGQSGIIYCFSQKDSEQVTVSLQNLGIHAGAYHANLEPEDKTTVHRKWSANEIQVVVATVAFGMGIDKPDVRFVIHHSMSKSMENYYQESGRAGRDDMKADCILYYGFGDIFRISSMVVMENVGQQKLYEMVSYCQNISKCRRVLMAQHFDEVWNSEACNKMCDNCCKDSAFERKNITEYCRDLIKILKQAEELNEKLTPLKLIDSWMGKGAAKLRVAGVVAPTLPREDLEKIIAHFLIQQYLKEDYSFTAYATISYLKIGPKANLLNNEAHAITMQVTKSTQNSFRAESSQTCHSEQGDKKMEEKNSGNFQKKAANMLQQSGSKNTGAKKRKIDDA
Chromobox protein homolog 1 (Homo sapiens), sequence (P83916 whole entry, looked up): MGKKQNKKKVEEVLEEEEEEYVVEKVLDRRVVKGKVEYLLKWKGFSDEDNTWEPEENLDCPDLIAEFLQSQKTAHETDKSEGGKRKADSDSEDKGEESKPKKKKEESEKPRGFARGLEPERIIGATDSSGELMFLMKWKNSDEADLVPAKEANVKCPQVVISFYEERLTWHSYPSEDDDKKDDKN

Oc1cc2c(c(Cl)c1O)CCNCC2c1ccccc1 (centres undefined)
active: Potency [28] 2820 nM
-3.92%: viability change [21]
inactive: outcome [1] | Potency [2] | Potency [3] | Potency [4] | outcome [5] | outcome [6] | Potency [7] | Potency [8] | outcome [9] | outcome [10] | outcome [11] | Potency [12] | Potency [13] | Potency [14] | outcome [15] | outcome [16] | outcome [17] | Potency [18] | Potency [19] | activation [20] 2.25% | outcome [21] | outcome [22] | outcome [23] | Potency [24] | Potency [25] | outcome [26] | Potency [27]

Source: PubChem BioAssay (NCATS)
